Reference: PubChem BioAssay AID1159580 (chemical genetic matrix, 2015)
The whole screen tested about 5,500 compounds, of which about 2,000 (36%) were called active. Not shown: some 18% with an inconclusive outcome. The list shows a part of the results. Unmarked numbers belong to inactive results. Rule as the data show it: active = normalized growth mostly below about 0.91 (no sharp cut-off); inconclusive = no clear call, values can overlap the other calls; inactive = mostly above about 0.92.

Test: chemical genetic growth profiling, strain panel (AID 1159580);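 also: tested at 20 µM; growth read once vehicle control cultures reached saturation at 30 °C; 1 = growth at the plate median or of vehicle wells; lower values mean less growth of the strain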
Conditions: S. cerevisiae deletion strains, growth OD

CC(C)(C)C(=O)C(Oc1ccc(Cl)cc1)n1cncn1 (stereo not given)
normalized growth (locus YAL021C, strain ccr4, active compounds read low): 0.639 (active) | normalized growth (locus YAL026C, strain drs2, active compounds read low): 0.081 (active) | normalized growth (locus YAL030W, strain snc1, active compounds read low): 0.133 (active) | normalized growth (locus YBL061C, strain skt5, active compounds read low): 0.136 (active) | normalized growth (locus YBR009C, strain hhf1, active compounds read low): 0.133 (active) | normalized growth (locus YBR023C, strain chs3, active compounds read low): 0.131 (active) | normalized growth (locus YBR171W, strain sec66, active compounds read low): 0.591 (active) | normalized growth (locus YBR231C, strain swc5, active compounds read low): 0.119 (active) | normalized growth (locus YBR279W, strain paf1, active compounds read low): 0.198 (active) | normalized growth (locus YCL011C, strain gbp2, active compounds read low): 0.124 (active) | normalized growth (locus YCL016C, strain dcc1, active compounds read low): 0.129 (active) | normalized growth (locus YCL061C, strain MRC1, active compounds read low): 0.203 (active) | normalized growth (locus YCL069W, strain vba3, active compounds read low): 0.106 (active) | normalized growth (locus YCR088W, strain abp1, active compounds read low): 0.25 (active) | normalized growth (locus YDL005C, strain med2, active compounds read low): 0.565 (active) | normalized growth (locus YDL040C, strain nat1, active compounds read low): 0.272 (active) | normalized growth (locus YDR001C, strain nth1, active compounds read low): 0.221 (active) | normalized growth (locus YDR069C, strain doa4, active compounds read low): 0.655 (active) | normalized growth (locus YDR137W, strain rgp1, active compounds read low): 0.779 (active) | normalized growth (locus YDR159W, strain sac3, active compounds read low): 0.171 (active) | normalized growth (locus YDR195W, strain ref2): 0.573 (active) | normalized growth (locus YDR297W, strain sur2, active compounds read low): 0.19 (active) | normalized growth (locus YDR334W, strain swr1, active compounds read low): 0.141 (active) | normalized growth (locus YDR335W, strain msn5, active compounds read low): 0.223 (active) | normalized growth (locus YDR392W, strain spt3, active compounds read low): 0.104 (active) | normalized growth (locus YEL003W, strain gim4, active compounds read low): 0.154 (active) | normalized growth (locus YEL037C, strain rad23, active compounds read low): 0.268 (active) | normalized growth (locus YEL061C, strain CIN8 (second series), active compounds read low): 0.139 (active) | normalized growth (locus YER015W, strain faa2, active compounds read low): 0.201 (active) | normalized growth (locus YER016W, strain bim1, active compounds read low): 0.187 (active) | normalized growth (locus YER111C, strain swi4, active compounds read low): 0.758 (active) | normalized growth (locus YER155C, strain BEM2 (second series), active compounds read low): 0.746 (active) | normalized growth (locus YFR010W, strain ubp6, active compounds read low): 0.558 (active) | normalized growth (locus YGL167C, strain pmr1, active compounds read low): 0.923 | normalized growth (locus YGL173C, strain kem1, active compounds read low): 0.701 (active) | normalized growth (locus YGL227W, strain vid30, active compounds read low): 0.158 (active) | normalized growth (locus YGL240W, strain doc1, active compounds read low): 0.714 (active) | normalized growth (locus YGL253W, strain hxk2, active compounds read low): 0.0776 (active) | normalized growth (locus YHR013C, strain ard1, active compounds read low): 0.162 (active) | normalized growth (locus YHR027C, strain rpn1, active compounds read low): 0.337 (active) | normalized growth (locus YHR030C, strain SLT2, active compounds read low): 0.113 (active) | normalized growth (locus YHR079C, strain IRE1, active compounds read low): 0.264 (active) | normalized growth (locus YHR142W, strain chs7, active compounds read low): 0.107 (active) | normalized growth (locus YJL092W, strain hpr5, active compounds read low): 0.177 (active) | normalized growth (locus YJL095W, strain BCK1 (second series), active compounds read low): 0.0779 (active) | normalized growth (locus YJL095W, strain BCK1, active compounds read low): 0.129 (active) | normalized growth (locus YJL115W, strain asf1, active compounds read low): 0.396 (active) | normalized growth (locus YJL129C, strain trk1, active compounds read low): 0.183 (active) | normalized growth (locus YJL154C, strain vps35, active compounds read low): 0.409 (active) | normalized growth (locus YJL164C, strain tpk1, active compounds read low): 0.11 (active) | normalized growth (locus YJL166W, strain qcr8, active compounds read low): 0.109 (active) | normalized growth (locus YJL187C, strain SWE1, active compounds read low): 0.135 (active) | normalized growth (locus YJR066W, strain TOR1, active compounds read low): 0.14 (active) | normalized growth (locus YKL160W, strain elf1, active compounds read low): 0.112 (active) | normalized growth (locus YKR026C, strain gcn3, active compounds read low): 0.47 (active) | normalized growth (locus YKR091W, strain srl3, active compounds read low): 0.247 (active) | normalized growth (locus YLL001W, strain dnm1, active compounds read low): 0.168 (active) | normalized growth (locus YLL026W, active compounds read low): 0.0984 (active) | normalized growth (locus YLL041C, strain sdh2, active compounds read low): 0.159 (active) | normalized growth (locus YLR027C, strain aat2, active compounds read low): 0.115 (active) | normalized growth (locus YLR113W, strain HOG1, active compounds read low): 0.308 (active) | normalized growth (locus YLR221C, strain rsa3, active compounds read low): 0.118 (active) | normalized growth (locus YLR258W, strain gsy2, active compounds read low): 0.133 (active) | normalized growth (locus YLR262C, strain YPT6 (second series), active compounds read low): 0.66 (active) | normalized growth (locus YLR320W, strain mms22, active compounds read low): 0.125 (active) | normalized growth (locus YLR342W, strain FKS1, active compounds read low): 0.155 (active) | normalized growth (locus YLR357W, strain rsc2, active compounds read low): 0.513 (active) | normalized growth (locus YLR370C, strain arc18, active compounds read low): 0.184 (active) | normalized growth (locus YLR384C, strain iki3, active compounds read low): 0.672 (active) | normalized growth (locus YML120C, strain ndi1, active compounds read low): 0.153 (active) | normalized growth (locus YMR058W, strain fet3, active compounds read low): 0.184 (active) | normalized growth (locus YMR125W, strain sto1, active compounds read low): 0.147 (active) | normalized growth (locus YMR129W, active compounds read low): 0.161 (active) | normalized growth (locus YMR205C, strain PFK2, active compounds read low): 0.172 (active) | normalized growth (locus YMR231W, strain pep5, active compounds read low): 0.805 (active) | normalized growth (locus YNL071W, strain lat1, active compounds read low): 0.0893 (active) | normalized growth (locus YNL183C, strain NPR1, active compounds read low): 0.178 (active) | normalized growth (locus YNL209W, strain ssb2, active compounds read low): 0.394 (active) | normalized growth (locus YNL248C, strain rpa49, active compounds read low): 0.142 (active) | normalized growth (locus YNL322C, strain KRE1 (second series), active compounds read low): 0.228 (active) | normalized growth (locus YNR049C, strain mso1, active compounds read low): 0.159 (active) | normalized growth (locus YOR001W, strain rrp6, active compounds read low): 0.181 (active) | normalized growth (locus YOR070C, strain gyp1, active compounds read low): 0.0975 (active) | normalized growth (locus YOR080W, strain dia2, active compounds read low): 0.259 (active) | normalized growth (locus YOR083W, strain WHI5, active compounds read low): 0.257 (active) | normalized growth (locus YOR106W, strain vam3, active compounds read low): 0.211 (active) | normalized growth (locus YOR231W, strain MKK1, active compounds read low): 0.273 (active) | normalized growth (locus YOR265W, strain rbl2, active compounds read low): 0.164 (active) | normalized growth (locus YOR270C, strain vph1, active compounds read low): 0.123 (active) | normalized growth (locus YOR290C, strain snf2, active compounds read low): 0.153 (active) | normalized growth (locus YPL051W, strain arl3, active compounds read low): 0.357 (active) | normalized growth (locus YPL078C, strain atp4, active compounds read low): 0.203 (active) | normalized growth (locus YPL106C, strain sse1, active compounds read low): 0.156 (active) | normalized growth (locus YPL240C, strain hsp82, active compounds read low): 0.166 (active) | normalized growth (locus YPL256C, strain CLN2, active compounds read low): 0.357 (active)
